Only a selection was taken, and hits are over-represented in it overall.
T cruzi growth-1 – inhibitors of T. cruzi proliferation | T. cruzi beta-gal in NIH3T3, GalScreen luminescence, 90 h | inhibition, % at 8.34 µM | 77,000 compounds, 5.9% hits;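 active means mean inhibition above about 93%, with at least 55% of replicates each passing it, limit read from the data, passing the limit was not always enough; inconclusive means only one of those two conditions holds; inactive means neither condition holds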
C diff HTS – blocks growth of Clostridium difficile | Clostridium difficile clinical isolate growth, OD600, 24 h; active compounds read low | growth activity, negative = inhibition, % at 16 µg/mL (by protocol) | 86,000 compounds, 0.25% hits;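 active means mean growth activity at or below -80% and every replicate also at or below -80%; inconclusive means mean at or below -80% but some replicate above -80%; inactive means mean growth activity above -80%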;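 further: 0% = DMSO wells and -100% = levofloxacin 16 µg/mL wells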
T cruzi growth-2 – blocks T. cruzi growth in NIH3T3 host cells. shares compounds with T cruzi growth-1. T. cruzi beta-gal in NIH3T3, GalScreen luminescence, 90 h. inhibition, % at 8.35 µM. 5,600 compounds, 72% hits;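 active means mean replicate inhibition above about 95% and at least 55% of replicates individually reaching it, limit read from the data; inconclusive means only one of the two criteria is met; inactive means neither criterion is met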
T cruzi growth-3 – Trypanosoma cruzi proliferation inhibition. shares compounds with T cruzi growth-1. T. cruzi beta-gal in NIH3T3, GalScreen luminescence, 90 h. inhibition, % at 2.09 µM. 5,600 compounds, 21% hits. AID 651740;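 active means mean inhibition above about 95%, with at least 55% of replicates also reaching it, limit read from the data; inconclusive means meets just one of the two conditions; inactive means meets neither condition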;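 further: plate controls were neutral control median for no effect and positive control median for full effect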
NIH3T3 tox – kills mouse NIH/3T3 fibroblasts | NIH/3T3 viability, CellTiter-Glo ATP luminescence, 90 h | shares compounds with T cruzi growth-1 | 5,600 compounds, 14% hits | AID 651742 | cytotoxicity (signal decrease), % at 8.35 µM;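 active means mean signal decrease across replicates above about 35% based on untreated-well scatter, with enough replicates individually passing, limit read from the data; inconclusive means no rule stated though some were filed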;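 further: 0% = median of neutral control wells and 100% = median of positive control wells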
NIH3T3 tox 2 – kills mouse NIH/3T3 fibroblasts; shares compounds with T cruzi growth-1; NIH/3T3 viability, CellTiter-Glo ATP luminescence, 90 h; inhibition, % at 24.9 µM; 5,600 compounds, 56% hits; AID 651744;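 active means mean loss of cell viability signal at or above a set limit, and enough replicates individually reaching it; inconclusive means meets only the mean limit or only the replicate share; inactive means meets neither condition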;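 further: 0% = median of neutral control wells and 100% = median of positive control wells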
An asterisk follows results filed as active.

C[C@@H]1CN([C@H](C)CO)C(=O)c2cc(NC(=O)NC3CCCCC3)ccc2O[C@@H]1CN(C)Cc1ccc(C(=O)O)cc1 was read as C diff HTS 3.0.
`O=C(NCCc1ccccc1)[C@H]1[C@H](CO)[C@H]2Cn3c(cccc3=O)[C@@H]1N2C(=O)C1CCC1` gave T cruzi growth-1 99.2*, C diff HTS -4.0, T cruzi growth-2 66.1, T cruzi growth-3 21.0, NIH3T3 tox 9.9 and NIH3T3 tox 2 -11.3.
`COc1ccc([Si](C)(C)[C@H]2[C@H](CCO)O[C@@]3(C(=O)N(Cc4cccc(N5CCCCC5=O)c4)c4ccccc43)[C@@H]2C)cc1` gave C diff HTS -4.1.
For CC(C)CC#Cc1ccc2c(c1)O[C@@H](CN(C)C(=O)c1cccc(F)c1)[C@H](C)CN([C@@H](C)CO)S2(=O)=O the results were T cruzi growth-1 124.3*, C diff HTS -4.0, T cruzi growth-2 103.0*, T cruzi growth-3 110.3*, NIH3T3 tox 62.4* and NIH3T3 tox 2 104.7*.
`C[C@@H]1CN([C@@H](C)CO)C(=O)c2cc(NC(=O)Nc3ccccc3)ccc2O[C@H]1CN(C)Cc1ccc(Oc2ccccc2)cc1` gave T cruzi growth-1 57.5 and C diff HTS 10.1.
`C[C@H](CO)N1C[C@H](C)[C@H](CN(C)CC2CC2)Oc2cc(C#Cc3cccnc3)ccc2S1(=O)=O` gave T cruzi growth-1 -27.9.
Screening CO[C@H]1CN(C)C(=O)c2cc(NC(=O)c3cc(C)on3)ccc2OC[C@H](C)N(C)C[C@H]1C returned T cruzi growth-1 -55.3.
`COCc1cn(CC[C@H]2CC[C@H](NC(=O)CCN3CCCCC3)[C@H](CO)O2)nn1` gave T cruzi growth-1 -7.9 and C diff HTS 1.3.
Screening C[C@H]1CN([C@@H](C)CO)C(=O)c2cc(NS(=O)(=O)c3ccccc3)ccc2O[C@H]1CN(C)C(=O)Nc1ccc(C(F)(F)F)cc1 returned T cruzi growth-1 0.2.
CNC[C@@H]1Oc2cc(-c3cccc(C(=O)N(C)C)c3)ccc2S(=O)(=O)N([C@H](C)CO)C[C@H]1C was read as C diff HTS -2.1.
C[C@H]1CN([C@@H](C)CO)S(=O)(=O)c2ccc(-c3ccncc3)cc2O[C@@H]1CN(C)Cc1ccccc1 was read as T cruzi growth-1 90.0 and C diff HTS -3.3.
`CCC(=O)Nc1ccc2c(c1)C(=O)N(C)C[C@@H](OC)[C@H](C)CN(Cc1ccncc1)[C@H](C)CO2` gave T cruzi growth-1 0.7.
`C[C@@H]1CCCCO[C@@H](CN(C)S(=O)(=O)c2ccccc2)[C@@H](C)CN([C@@H](C)CO)C(=O)c2cc(NC(=O)Nc3ccc(F)cc3)ccc2O1` gave T cruzi growth-1 86.9 and C diff HTS 7.9.
For COCC#Cc1ccc2c(c1)O[C@@H](CN(C)Cc1ccc3c(c1)OCO3)[C@H](C)CN([C@@H](C)CO)S2(=O)=O the results were C diff HTS -2.2.
For O=S(=O)(Cc1ccccc1)N1CCCCN2[C@H](CO)[C@H](c3ccc(-c4ccccc4)cc3)[C@@H]2C1 the results were T cruzi growth-1 104.2*, C diff HTS 0.7, T cruzi growth-2 108.4*, T cruzi growth-3 29.5, NIH3T3 tox -4.3 and NIH3T3 tox 2 84.0*.
For N#C[C@@H]1[C@@H](c2ccc(-c3cccc(F)c3)cc2)[C@@H](CO)N1S(=O)(=O)c1cccc(F)c1 the results were T cruzi growth-1 98.7*, C diff HTS 5.2, T cruzi growth-2 99.1*, T cruzi growth-3 60.9, NIH3T3 tox 39.4* and NIH3T3 tox 2 66.1*.
Cc1noc(C)c1NC(=O)Nc1ccc2c(c1)C(=O)N([C@H](C)CO)C[C@H](C)[C@H](CN(C)S(=O)(=O)c1ccc(Cl)cc1)OCCCC[C@H](C)O2 was read as T cruzi growth-1 inconclusive, C diff HTS -24.2, T cruzi growth-2 55.2, T cruzi growth-3 -42.6, NIH3T3 tox -20.5 and NIH3T3 tox 2 -30.4.
O=C(C[C@@H]1CC[C@H]2[C@@H](COC[C@H](O)CN2CCC(F)(F)F)O1)NCC1CCCCC1 was read as T cruzi growth-1 109.0*, C diff HTS -2.3, T cruzi growth-2 45.8, T cruzi growth-3 13.2, NIH3T3 tox 8.3 and NIH3T3 tox 2 -0.8.
`CCN1[C@@H]2c3ccc(C4=CCCC4)c(=O)n3C[C@@H]2[C@@H](CO)[C@@H]1C(=O)NC1Cc2ccccc2C1` gave T cruzi growth-1 23.3 and C diff HTS 6.4.
CC=Cc1ccc2n(c1=O)C[C@H]1[C@H](CO)[C@@H](C(=O)NCCc3ccccc3)N(C(C)=O)[C@@H]21 (mixture of isomers) was read as T cruzi growth-1 22.4 and C diff HTS -0.8.
`Cc1ccc(S(=O)(=O)Nc2ccc3c(c2)C(=O)N([C@@H](C)CO)C[C@H](C)[C@H](CN(C)S(=O)(=O)c2ccc(Cl)cc2)OCCCC[C@@H](C)O3)cc1` gave T cruzi growth-1 98.7*, C diff HTS 7.8, T cruzi growth-2 101.8*, T cruzi growth-3 113.1*, NIH3T3 tox 7.0 and NIH3T3 tox 2 46.9*.
For CO[C@@H]1CN(C)C(=O)c2ccc(NC(=O)Nc3ccccc3F)cc2OC[C@@H](C)N(Cc2ccccc2F)C[C@H]1C the results were T cruzi growth-1 116.7*, T cruzi growth-2 106.4*, T cruzi growth-3 111.0*, NIH3T3 tox -2.6 and NIH3T3 tox 2 -0.7.
Screening COc1ccc(NC(=O)N2CCCCN3[C@H](CO)[C@H](c4ccc(-c5ccccc5F)cc4)[C@H]3C2)cc1 returned T cruzi growth-1 81.3 and C diff HTS 82.4.
Screening C[C@H]1CN([C@@H](C)CO)C(=O)c2cccc(NC(=O)CCCCCC(=O)Nc3ccccc3N)c2O[C@H]1CN(C)S(=O)(=O)c1ccccc1 returned C diff HTS -7.4.
Screening COc1cccc(-c2ccc([C@H]3[C@@H](CO)N4CCCCN(C(=O)c5ccc6c(c5)OCO6)C[C@H]34)cc2)c1 returned T cruzi growth-1 109.8*, C diff HTS 2.4, T cruzi growth-2 105.4*, T cruzi growth-3 87.1, NIH3T3 tox 33.1 and NIH3T3 tox 2 106.1*.
Screening C/C=C/c1ccc([C@H]2[C@@H](CO)N(CCC(F)(F)F)C23CN(C(=O)CC)C3)cc1 returned C diff HTS 7.8.
`COc1ccc(NC(=O)N(C)C[C@H]2OCCCC[C@@H](C)Oc3ccc(NC(=O)Nc4ccc(F)cc4)cc3C(=O)N([C@H](C)CO)C[C@H]2C)cc1` gave T cruzi growth-1 100.1*, C diff HTS 1.7, T cruzi growth-2 111.5*, T cruzi growth-3 39.7, NIH3T3 tox -2.1 and NIH3T3 tox 2 -4.8.
CCc1cnc(N2[C@H](CO)[C@H](c3ccc(C4=CCCCC4)cc3)[C@@H]2C#N)s1 was read as T cruzi growth-1 103.5*, C diff HTS -7.7, T cruzi growth-2 104.5*, T cruzi growth-3 101.7*, NIH3T3 tox 38.0* and NIH3T3 tox 2 40.0*.

Screens deposited in PubChem by Broad Institute.
